Activity calls are given as the source filed them. Unless noted, the rule behind the calls is not given here.

Assay [1] is described as follows: resazurin metabolic signal in HepG2 cells – cell-based, resazurin fluorescence, 24 h, PK04 Diversity Set, profiling panel (AID 1172). Note: test concentration not given here. Conditions: HepG2 viability, higher = more signal. (Alamar Blue is a resazurin reagent that responds to reducing activity.)
Assay [2] in a line: budding yeast growth changes without added modifier – OD600, strain BY4716, 24 h, basal condition, primary screen (AID 1173). Conditions: S. cerevisiae BY4716 growth, OD600, 24 h; higher = more signal, called active from +8 up or from −8 down.
A short description of assay [3]: viability profiling in MM1S myeloma cells – cell-based, resazurin fluorescence, basal, 24 h, PK04 Diversity Set, profiling panel (AID 1174).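 Note: MM1S multiple myeloma cell line; test concentration not given here.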 Particulars: higher = more signal, called active from +8 up or from −8 down.
The target of assay [4] is Dihydroorotate dehydrogenase (quinone), mitochondrial (Plasmodium falciparum (isolate 3D7)) (UniProt Q08210). Nature of the assay: inhibition of P. falciparum DHODH – biochemical, C-terminal His tag, absorbance 600 nm, primary screen (AID 1175).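 Note: recombinant parasite enzyme with a five histidine tag at its C terminus; test concentration not given here.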 Particulars: PfDHODH enzyme, DCIP absorbance 600 nm; higher = more signal, called active from +8 up or from −8 down.
Assay [5] can be described thus: inhibition of PAO1 biofilm formation – strain PAO1, LB-PBS medium, absorbance 600 nm, primary screen (AID 1176). Note: test concentration not given here. Particulars: P. aeruginosa PAO1 growth/biofilm, A600, 12 h; higher = more signal.
Assay [6] is described as follows: growth modulation of vineyard yeast isolate – strain RM11-1a, OD600, basal, 24 h, primary screen (AID 1177).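 Note: cultures grown under basal conditions with no added stressor; test concentration not given here.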 Particulars: S. cerevisiae RM11-1a growth, OD600, 24 h; higher = more signal, called active from +8 up or from −8 down.
Assay [7] is described as follows: growth of efflux-deficient E. coli DRC39 – strain DRC39, OD650, 24 h, E. coli filamentation inducers, primary screen (AID 1178).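 Note: growth measured as culture turbidity by optical density at 650 nm; test concentration not given here.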 Conditions: E. coli DRC39 acrAB, higher = more signal, called active from +8 up or from −8 down.
Assay [8] is described as follows: growth of efflux-deficient E. coli DRC39 – strain DRC39, OD650, 48 h, E. coli filamentation inducers, primary screen (AID 1179).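 Note: screen aims at cell division blockers that make cells filament.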 Conditions: E. coli DRC39 delta-acrAB growth, higher = more signal, called active from +8 up or from −8 down.
A short description of assay [9]: viability profiling in RPMI8226 myeloma cells – cell-based, resazurin fluorescence, basal, 24 h, PK04 Diversity Set, profiling panel (AID 1180).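 Note: RPMI8826 multiple myeloma cell line at 5000 cells per well; test concentration not given here.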 Particulars: higher = more signal.
Assay [10] deals with E3 ubiquitin-protein ligase XIAP (Homo sapiens) (UniProt P98170). Put plainly: small molecules binding XIAP protein – biophysical, small-molecule microarray, fluorescence 635 nm, primary screen (AID 1181).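 Note: score merges 667 nm emission and signal to noise over triplicate slides.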 Conditions: higher = more signal.
E3 ubiquitin-protein ligase XIAP (Homo sapiens), sequence (P98170 whole entry, looked up): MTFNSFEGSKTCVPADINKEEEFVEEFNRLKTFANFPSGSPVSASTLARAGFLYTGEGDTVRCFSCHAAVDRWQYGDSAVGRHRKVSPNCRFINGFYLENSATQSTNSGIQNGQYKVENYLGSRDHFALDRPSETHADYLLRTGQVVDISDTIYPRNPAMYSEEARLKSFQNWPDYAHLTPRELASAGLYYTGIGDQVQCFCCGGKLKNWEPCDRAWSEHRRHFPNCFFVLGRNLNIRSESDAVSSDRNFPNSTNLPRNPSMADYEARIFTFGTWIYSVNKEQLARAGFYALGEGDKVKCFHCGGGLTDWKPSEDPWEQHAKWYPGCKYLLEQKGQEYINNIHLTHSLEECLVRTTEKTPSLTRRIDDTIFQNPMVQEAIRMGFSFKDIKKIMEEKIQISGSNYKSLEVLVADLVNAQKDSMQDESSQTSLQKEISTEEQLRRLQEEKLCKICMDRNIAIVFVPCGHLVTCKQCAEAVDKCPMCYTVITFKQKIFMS

Dihydroorotate dehydrogenase (quinone), mitochondrial (Plasmodium falciparum (isolate 3D7)), sequence (Q08210 whole entry, looked up): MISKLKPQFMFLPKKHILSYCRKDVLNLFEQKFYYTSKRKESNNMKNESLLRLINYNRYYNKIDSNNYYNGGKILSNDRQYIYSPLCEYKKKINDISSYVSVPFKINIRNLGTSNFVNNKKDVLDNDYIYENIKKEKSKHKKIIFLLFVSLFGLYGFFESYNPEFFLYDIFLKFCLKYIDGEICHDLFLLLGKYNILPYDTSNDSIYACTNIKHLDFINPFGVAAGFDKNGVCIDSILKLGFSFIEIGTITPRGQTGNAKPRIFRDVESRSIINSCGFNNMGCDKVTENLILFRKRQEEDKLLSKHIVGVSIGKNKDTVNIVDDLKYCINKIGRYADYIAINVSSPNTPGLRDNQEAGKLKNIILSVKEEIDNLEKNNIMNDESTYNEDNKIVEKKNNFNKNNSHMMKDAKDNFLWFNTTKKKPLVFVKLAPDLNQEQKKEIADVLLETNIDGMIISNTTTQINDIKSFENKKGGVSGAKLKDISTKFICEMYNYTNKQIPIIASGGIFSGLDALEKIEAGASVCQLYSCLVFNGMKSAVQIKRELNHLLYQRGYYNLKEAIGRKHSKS

For `CCCNC(=O)OC[C@H]1O[C@H](CCON=C(C)C)C=C[C@@H]1Oc1ccc(OC)cc1`, the z-score was -0.131 in assay [1]; -2.44 (inactive) in assay [2]; -0.112 (inactive) in assay [3]; 0.736 (inactive) in assay [5]; -0.0159 (inactive) in assay [6]; 0.675 (inactive) in assay [7]. In addition, the z-score in assay [8] was -1.4 (inactive); in assay [9], -0.331. The composite z-score in assay [4] is -0.411 (inactive); in assay [10], -0.0859.
With `CC[C@@H](c1ccccc1)n1c(=O)n2n(c1=O)[C@H]1[C@H](O)[C@@H]3O[C@@H]3C(=O)[C@H]1CC2`, the z-score in assay [1] was -0.797; in [2] it was -1.57 (inactive); in [3] it was -2.15 (inactive); in assay [5], -0.626 (inactive); in [6], -0.552 (inactive); in assay [7] it was 0.285 (inactive). In addition, the z-score in assay [8] was 0.216 (inactive); in [9], -2.04. The figures for the composite z-score in assay [4] and in assay [10] were 0.807 (inactive) and 0.0641, respectively.
For `COC(=O)CC=C[C@@H](C)[C@@H](C=NO[C@H](C)c1cn([C@@H]2COC[C@H]2O)nn1)NS(=O)(=O)c1ccc(C)cc1`, the z-score was -1.37 in [1]; -0.335 (inactive) in assay [2]; -1.34 (inactive) in [3]; 0.301 (inactive) in [5]; 0.278 (inactive) in [6]; 0.524 (inactive) in [7]. Moreover, the results for the z-score in assay [8] and in [9] were 1.29 (inactive) and -0.687, respectively. Further, the composite z-score in assay [4] is -0.753 (inactive); in [10], -0.267.
`CC(CCN1CCCCc2nc(C)c(C)cc21)=NO[C@H](C)c1cn([C@H](CO)Cc2ccccc2)nn1`: the z-score is -0.605 in assay [1]; -0.241 (inactive) in assay [2]; 0.0783 (inactive) in [3]; -0.503 (inactive) in assay [5]; -0.134 (inactive) in assay [6]; -0.894 (inactive) in assay [7]. Besides, the z-score in assay [8] was -0.488 (inactive); in assay [9], 0.594. Also, the composite z-score was 0.301 (inactive) in [4] and 0.0595 in assay [10].
In the case of `C#CCCCON=C1C[C@@H](O)[C@@H](O)[C@@H]2[C@@H]3C(=O)N(CC)C(=O)[C@@H]3CC[C@@H]12`, the z-score was -0.245 in assay [1]; 0.961 (inactive) in [2]; -0.529 (inactive) in [3]; 0.07 (inactive) in assay [5]; 0.375 (inactive) in [6]; 0.0322 (inactive) in [7]. Besides, the z-score was -0.569 (inactive) in assay [8] and -0.244 in assay [9]. For the same compound, the composite z-score in assay [4] is -0.367 (inactive); in assay [10] it was -0.0473.
`Cc1cc2c(nc1C)CCCN2CC(O)CN1CCCc2nc(C)c(C)cc21`: the z-score in assay [1] is 0.269; in assay [2] it was 0.0477 (inactive); in [3], -0.644 (inactive); in assay [5] it was 0.979 (inactive); in assay [6], 0.255 (inactive); in assay [7], -0.494 (inactive). Also, the z-score in [8] was -0.242 (inactive); in assay [9] it was 0.399. In addition, the composite z-score in assay [4] was 0.0382 (inactive); in [10] it was 1.12.
In the case of `CCOC(=O)[C@H](Cc1ccccc1)NC(=O)CCC1CC(OC(=O)NCCc2ccc(F)cc2)CC2(CCCC(COC(=O)NCC3CCCCC3)O2)O1` (stereo not given in full), the z-score in assay [1] was 0.211; in assay [2], -0.362 (inactive); in assay [3], 0.368 (inactive); in assay [5], 0.781 (inactive); in [6], 0.869 (inactive); in assay [7] it was 0.828 (inactive). The z-score in assay [8] is 1.21 (inactive); in [9], 0.772. Moreover, the composite z-score in assay [4] was -0.189 (inactive); in [10], -0.0009.
`CC=CC1=C(CO)C(=O)[C@@H]2O[C@@H]2C1=O`: the z-score in assay [1] was -0.714; in assay [2] it was -1.37 (inactive); in [3], -1.58 (inactive); in assay [5], 0.827 (inactive); in assay [6], -1.22 (inactive); in [7] it was 0.246 (inactive). The results for the z-score in assay [8] and in [9] were 0.537 (inactive) and -0.875, respectively. Further, the figures for the composite z-score in [4] and in assay [10] were 0.324 (inactive) and -0.0498, respectively.
With `CC(=O)O[C@H]1C2=CO[C@H](C)[C@H]3[C@H]4C5=C([C@H](O)[C@H]6O[C@H]6C5=O)[C@H](OC4C)[C@@]23C(=O)[C@@H]2O[C@@H]21` (stereo not given in full), the z-score in assay [1] was -1.75; in assay [2], 0.0895 (inactive); in assay [3], -4.88 (inactive); in assay [5] it was 1.09 (inactive); in [6], -0.464 (inactive); in [7] it was -0.262 (inactive). In addition, the z-score is -0.267 (inactive) in assay [8] and -3.5 in [9]. Further, the figures for the composite z-score in assay [4] and in assay [10] were -0.219 (inactive) and -0.266, respectively.
As for `CCOC(=O)[C@H](CC(C)C)NC(=O)CCC1CC(OC(=O)NCCc2ccc(F)cc2)CC2(CCCC(COC(=O)NCCC(C)C)O2)O1` (stereo not given in full), the z-score is -0.566 in assay [1]; 1.2 (inactive) in [2]; 0.214 (inactive) in assay [3]; 0.532 (inactive) in assay [5]; 0.821 (inactive) in assay [6]; 0.334 (inactive) in [7]. For the same compound, the z-score in assay [8] is -0.139 (inactive); in assay [9], 0.398. The composite z-score was 0.322 (inactive) in assay [4] and 0.0938 in [10].
Consider `CCc1cc2c(nc1CC)CCN(CCC(C)=NOC[C@H]1O[C@H](c3ccccc3)C=C[C@@H]1Oc1ccc(OC)cc1)C2`, for which the z-score in assay [1] is 0.0523; in assay [2], -1.75 (inactive); in assay [3], 0.22 (inactive); in [5] it was -0.197 (inactive); in assay [6], -0.409 (inactive); in assay [7], -1.58 (inactive). Moreover, the z-score was -1.43 (inactive) in [8] and 0.218 in assay [9]. Moreover, the composite z-score in assay [4] was -3.81 (inactive); in [10], -0.23.
In the case of `COC(=O)CC=C[C@@H](C)[C@@H](C=NOCC[C@@H]1C=C[C@H](OC(C)=O)[C@@H](COC(C)=O)O1)NS(=O)(=O)c1ccc(C)cc1`, the z-score in [1] is -0.564; in assay [2], 0.705 (inactive); in [3] it was -0.602 (inactive); in assay [5], 0.453 (inactive); in assay [6] it was 0.193 (inactive); in assay [7] it was 0.336 (inactive). The z-score in [8] was 0.402 (inactive); in assay [9], -0.393. The results for the composite z-score in assay [4] and in assay [10] were 0.33 (inactive) and 0.0374, respectively.
In the case of `COC(=O)[C@@H]1CC[C@H](C)[C@@H](c2ccc(C)cc2)N1C(=O)c1ccc(C=NO[C@@H]2O[C@H](COC(C)=O)[C@@H](OC(C)=O)[C@H](OC(C)=O)[C@H]2OC(C)=O)cc1`, the z-score is -0.124 in [1]; 0.786 (inactive) in assay [2]; 0.952 (inactive) in [3]; -0.172 (inactive) in [5]; 0.178 (inactive) in assay [6]; -1.44 (inactive) in [7]. Besides, the z-score was -1.65 (inactive) in assay [8] and 0.369 in assay [9]. Moreover, the composite z-score in assay [4] was -2.7 (inactive); in assay [10], 0.0131.
Turning to `CON=Cc1ccc(C(=O)N2[C@H](c3ccc(C)cc3)[C@@H](C)CC[C@H]2C(=O)OC)cc1`, the z-score in assay [1] is 0.259; in [2], -2.35 (inactive); in [3], 0.37 (inactive); in assay [5], -0.066 (inactive); in [6] it was -0.308 (inactive); in assay [7], 0.743 (inactive). The z-score in assay [8] is 0.0138 (inactive); in assay [9], 0.589. The composite z-score in assay [4] is 0.442 (inactive); in assay [10], -0.0559.
`C=COC[C@@H]1CN2[C@@H](CC[C@@H](C)[C@@H]2c2ccc(Br)cc2)C(=O)O1`: the z-score was -0.32 in assay [1]; -4.37 (inactive) in assay [2]; -0.345 (inactive) in assay [3]; -1.01 (inactive) in [5]; -0.889 (inactive) in assay [6]; -1.03 (inactive) in assay [7]. The results for the z-score in assay [8] and in [9] were -1.65 (inactive) and 0.169, respectively. For the same compound, the composite z-score is -3.12 (inactive) in assay [4] and -0.0669 in assay [10].
As to `O=C1[C@H]2[C@H]3[C@H](O)[C@H](O)CC(=NOC[C@@H](O)COCc4ccco4)[C@H]3CC[C@H]2C(=O)N1Cc1ccccc1`, the z-score in assay [1] was 1.57; in [2], -1.34 (inactive); in assay [3], 0.737 (inactive); in [5] it was 0.377 (inactive); in assay [6] it was -1.36 (inactive); in assay [7], -0.194 (inactive). The z-score was -0.22 (inactive) in [8] and 1.1 in assay [9]. For the same compound, the composite z-score was -0.336 (inactive) in assay [4] and -0.0749 in assay [10].

(Values after PubChem BioAssay.)
